Inconclusive results are not listed. A number with no mark means an inactive call. Calls of active or inactive are those of the source. Calls follow the shape of the dose curve; as a rule, active = well fitted inhibition curve with a large enough effect; inconclusive = small, poorly fitted or top-dose-only effect; inactive = no such curve, though single readings can be large or run the other way.
% is scaled to controls: 0 for no effect and ±100 for the full control effect; potency is read from the fitted curve at half-maximal effect.

This test is described as follows: qHTS for Inhibitors of the Aldehyde Dehydrogenase Family (ALDH1A2, ALDH1A3, ALDH2, ALDH3A1) (AID 2061307). Also: nearly all actives have a fitted effect of over 50% in size. As to Potency: test system not described further here. The conditions noted are these: ALDH inhibition qHTS; series mostly up to 50.3 µM; activity change, negative = inhibition: at the top concentration. In general terms: qHTS replaces the single test concentration by a dilution series.
On to `O=C(Nc1ncc(Cc2ccc(C(F)(F)F)cc2)s1)C1CCC(c2ccccc2)CC1` (stereo not given), for which the “activity change, negative = inhibition” value is -3.71%.

With `O=C(c1ccco1)N1CCN(Cc2nc3ccccc3c(=O)n2-c2ccccc2[N+](=O)[O-])CC1`, the “activity change, negative = inhibition” value was -18%. As to `O=C(CCCCc1cn(-c2cc3ccc(O)cc3oc2=O)nn1)NCCOCCOCCOc1ccc(-n2ncc3c2CCCC3NC(=O)c2ccccn2)cc1` (stereo not given), the Potency was 2.82 µM (active). For the compound `N#CC1CCN(c2nc(Br)cs2)CC1`, the “activity change, negative = inhibition” value was -9.32%. For the compound `COc1ccc(C(=O)O/N=C(\N)c2ccccn2)cc1`, the Potency was 0.538 µM (active). Take `O=C([C@@H](NS(=O)(=O)c1ccc2[nH]c(=O)ccc2c1)c1ccccc1)N(Cc1ccco1)Cc1cccs1`: the “activity change, negative = inhibition” value is 7.55%. Consider `Cc1ccc(-c2ocnc2C(=O)N(C)Cc2cccc(C(N)=O)c2)cc1`, for which the “activity change, negative = inhibition” value is 0% [at 34.4 µM]. For `O=C(O)c1cc(-c2cccs2)nc2cc(Br)ccc12`, the Potency is 10.1 µM (active). `Cc1sc(NC(=O)Cc2ccc3c(c2)OCO3)nc1-c1ccc2c(c1)CCN2C(=O)c1cncn1C`: the Potency was 7.94 µM (active). On to `Cc1ccc(CNc2ncnc3c2oc2ccccc23)cc1`, for which the “activity change, negative = inhibition” value is -1.39%. On to `COc1cccc2cc(C(=O)Nc3ccc(C)cc3)c(=O)oc12`, for which the “activity change, negative = inhibition” value is -25.8% [at 34.4 µM]. Same read-out and setting: then `FC(F)(F)c1ccnn1-c1nc(-c2ccccc2Cl)cs1`, with -8.85% [at 34.4 µM]; and `O=C(Nc1ccccn1)c1cccs1`, with 12.5%. On the same count and under the same terms, the result for `N[C@@H](CCC(=O)O)C(=O)Nc1cccc(-c2nn3c(=O)cc(N4CCNCC4)nc3s2)c1` reads -3.94%; that for `COc1ccccc1CNC(=O)c1ccccc1N`, -12.6%. As to `COc1ccc(-n2ccc(CNc3cccc(F)c3C#N)n2)cc1`, the “activity change, negative = inhibition” value is -28.1% [at 34.4 µM].

As to `COc1cccc(-c2nc(CNc3cccc(C(C)=O)c3)cs2)c1`, the Potency is 10 µM (active). Regarding `c1ccc(CCN(Cc2ccccc2)C2CCN(Cc3ccc4c(c3)OCCO4)CC2)cc1`, the “activity change, negative = inhibition” value was 20.9%. For `O=C(O)c1csc(-n2[nH]c(-c3ccc(F)c(F)c3)cc2=O)n1`, the “activity change, negative = inhibition” value was -26.5%. `CC(=O)Nc1ccc(NC(=O)c2sc(COc3ccc(F)cc3)nc2C)cc1`: the “activity change, negative = inhibition” value is -19.1% [at 34.4 µM]. As for `N#Cc1ccc(NC(=O)Cn2cnc3ccccc3c2=O)cc1`, the “activity change, negative = inhibition” value is -22.5% [at 34.4 µM]. For `c1ccc(CCN(Cc2ccccc2)C2CCN(c3ccccc3)CC2)cc1`, the “activity change, negative = inhibition” value is -12.4%. On to `C=Cc1cc(NC(=O)CN)cc(-c2nn3c(=O)cc(N4CCNCC4)nc3s2)c1`, for which the “activity change, negative = inhibition” value was 91.2%. In the case of `O=C1NC(c2ccc(N3CCOCC3)cc2)(c2ccsc2)CC(O)=C1Sc1ccccc1Cl` (stereo not given), the “activity change, negative = inhibition” value was -25.9%.

With `O=C(Nc1ccc(S(=O)(=O)N2CCOC(c3ccccc3)C2)cc1)c1ccc(CN2CCc3ccccc3C2)cc1` (stereo not given), the “activity change, negative = inhibition” value is 1.44%. In the case of `CC(C)Oc1ccc(-c2nc(C(=O)Nc3ncn[nH]3)cs2)cc1`, the Potency was 3.55 µM (active). Turning to `O=C(NCc1ccccc1Cl)c1csc(N2CCN(c3ccc(F)cc3)CC2)n1`, the Potency is 2.51 µM (active).

For `CC(NC(=O)c1ccco1)c1nc(-c2ccccc2)no1` (stereo not given), the “activity change, negative = inhibition” value was -45.8% [at 34.4 µM]. With `O=S(=O)(Nc1ccccc1F)c1cccc(NC(=S)NCCN2CCOCC2)c1`, the “activity change, negative = inhibition” value is -5.69%. As for `COc1ccc(NC(=O)C2CCN(c3ccc(Sc4ccc(C)cc4)nn3)CC2)cc1`, the “activity change, negative = inhibition” value was -34.3% [at 34.4 µM]. Turning to `COc1ccccc1Nc1ccc2c(O)cc(S(=O)(=O)O)cc2c1`, the Potency is 31.6 µM (active).

In the case of `CCN1C(=O)c2ccccc2S(=O)c2ccc(C(=O)NCc3cccc(-c4ccccc4)c3)cc21` (stereo not given), the Potency was 22.5 µM (active). `CC(C)(C)NC(=O)c1ccc(NC(=O)c2cn(-c3ccccc3)nc2-c2cccnc2)cc1`: the “activity change, negative = inhibition” value is -29.1% [at 34.4 µM]. `O=C(O)c1cccc(Nc2ncnc3sccc23)c1`: the “activity change, negative = inhibition” value is 0% [at 34.4 µM]. For the compound `COCCN(CC(=O)Nc1cccc(C)c1C)C(=O)c1cc2c(s1)CCC2`, the “activity change, negative = inhibition” value is -5.3%. Take `Clc1ccc(Cn2cnc3ccccc32)cc1`: the Potency is 14.1 µM (active). On to `Cc1cnc(Cl)nc1NCc1ccc(-n2ccnn2)cc1`, for which the “activity change, negative = inhibition” value is -20.9%. `Cc1cccc(NC(=O)c2nc(C)n(-c3ccc(F)cc3)n2)n1`: the “activity change, negative = inhibition” value was 0% [at 34.4 µM]. For the compound `CCOc1ccccc1NC(=O)c1nn(-c2ccc(OC)cc2)c(=O)c2c1c1ccccc1n2C`, the “activity change, negative = inhibition” value is -4.51% [at 34.4 µM]. Regarding `O=C1CN(S(=O)(=O)c2cccc(C(=O)Nc3ccc(OC(F)(F)F)cc3)c2)CCN1`, the “activity change, negative = inhibition” value was -5.52%.

Values taken from PubChem BioAssay (NCATS).
